± gives the standard deviation of the averaged measurements. Over roughly 25,000 sequences, “ln(normalized median fluorescence intensity)” has its median near 8.6; the highest 2% begin near 10. What follows is part of a selection rich in the highest values, with near analogues and random picks from the rest.
test system: PfAP2-EXP AP2 domain (GST-tagged); test: gcPBM binding intensity (ln(normalized median fluorescence intensity)); higher = stronger DNA binding
In short: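 DNA-binding domains from P. falciparum, fused to GST and produced in E. coli, were put on an Agilent 4 × 180k double-stranded probe array for 1 h in 1× PBS holding 1% milk, 0.2 mg/ml BSA, 0.5% salmon testes DNA and 0.03% Triton X-100. Probes were primer-extended, 36 bp long and drawn from intergenic genomic regions, with negative controls included. After Alexa488 anti-GST antibody detection and a 488 nm scan, binding intensity was set as the highest Masliner-normalised natural-log median intensity across replicate spots of either probe orientation.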

Sequence	gcPBM binding intensity (ln)
ATCATGTTATATACATGTACATATATATATATATAT [XGTACX_site1329]	10.2 ± 0.3
TATTAAATATTGTAATGTACATATATAATATAATAT [XGTACX_site1809]	8.53 ± 0.17
ATATATATATATAAATGTACAGGCTTATCTCTTATT [XGTACX_site1828]	10.2 ± 0.12
TTTTTAATAATCTCTCAAAATGTTCTTATATTTTAC [CACACA_negctrl_site1691]	8.11 ± 0.26
TTAATTAAGAAACACACACACATATATATATATATT [CACACA_site2290]	8.67 ± 0.42
TTTTTTTTTTTTTTTTTTTTTTTATGTTCTTAAAAA [GTGCAC_negctrl_site62]	8.02 ± 0.67
TAATTTTTTTTTTTTTTTTTTTTTTTTTTTTTCCTT [CACACA_negctrl_site1095]	7.8 ± 0.61
TATATATATATATACACACACACACCGATATATATA [CACACA_site8813]	10.3 ± 0.41
ATGCTCAGGAAAACATGTACAAAATTATTTGTTATA [XGTACX_site4306]	8.31 ± 0.34
TATAGGTATATATTATGTACTTATAATTATATAGAT [XGTACX_site1912]	8.52 ± 0.35
TATATATATATATATGTACACACATCAATCATATTA [CACACA_site8594]	10.1 ± 0.36
AGAAATGAAATATACACACATACATATATACATATA [CACACA_site4033]	8.49 ± 0.27
AAATAGAGAAATACAAGTACATATCAAACCAATCTA [XGTACX_site2756]	8.52 ± 0.42
ATATATATATATATGTGTACATATAAGATAGAAGAA [XGTACX_site3198]	10.2 ± 0.35
AATATATACATATATTGTACATATAGTTTCTTGCAT [XGTACX_site7871]	8.61 ± 0.33
TTTTTATATATATTCTCACACACTTTTTATTTTAAC [CACACA_site657]	8.7 ± 0.46
TTTTGTTCTAATATGGGAACATAAATATTAAATATA [CACACA_negctrl_site1787]	8.22 ± 0.45
TAATAAAAAAAGTGCACACACATAATATATATATAT [CACACA_site3340]	9.74 ± 0.28
AATATGATATATATATGTACATATATATAATATAAT [XGTACX_site3072]	8.52 ± 0.41
ATTTTGTTATTATATATATATATATATATATATATA [XGTACX_negctrl_site590]	10.3 ± 0.57
TTTCGTAACTATTTGTGTACATATATATATATATAT [XGTACX_site2920]	10.3 ± 0.29
TATACATATTTGTATTGTACATAAACTAAATCTTCA [XGTACX_site610]	8.21 ± 0.36
AAAAAAAAAAAATATACACACACATATATATATATA [CACACA_site9123]	10 ± 0.45

Sequence	gcPBM binding intensity (ln)
AAAAAAAAAGATCACACACACATAAATATAAACAAA [CACACA_site5285]	8.48 ± 0.26
ATATAGAATGTTTACACACGCAATAAATATATATAT [CACACA_site217]	9.27 ± 0.13
ATGATTTGTCTGAAATGTACATATATATATATATAT [XGTACX_site5247]	10.3 ± 0.47
ATTACATGATATATCACACACACATATAGATATATA [CACACA_site7352]	8.65 ± 0.44
AATATTTTATTTTTTCTCATTAAAAATTTTTTTTTT [CACACA_negctrl_site364]	8.46 ± 0.45
ACATTCACAAAATTTTGTACACATATATATATATAT [XGTACX_site3518]	10 ± 0.26
AAATGTACAGGACGCACACACATATATATATATATA [CACACA_site3674]	10.4 ± 0.81
TTTTATTTATTTTATTGTACATATATAAAACTATGA [XGTACX_site3476]	8.57 ± 0.42
AAAACACAAAAAAAATGTACACATATATATATATAT [XGTACX_site8509]	10 ± 0.38
AAATATATAAAATATACACACAGTAATATATATATA [CACACA_site1385]	9.52 ± 0.35
AAAAAAAAAAGACACACACACATATAAATATAAATA [CACACA_site6899]	8.75 ± 0.38
TATATAAAAATCAATTGTACTTTTTTTTTTTTTTTT [XGTACX_site7327]	8.52 ± 0.16
TTAAAAAAATAATTAACACACACATGTATATCTATA [CACACA_site9026]	8.21 ± 0.42
TAATTTCTTTAGGGGGTGCTTTTATAGTTTTTATTA	10.4 ± 0.54
TTTCTTCATTTTTTCACACATAAGAAAATATAATCA [CACACA_site4275]	8.46 ± 0.46
TAAATAAATAAAAAAACACACATATATATATATATA [CACACA_site4029]	10.2 ± 0.32
TTATAAGATTTATGTACACACATATACTCACCTCTA [CACACA_site729]	8.51 ± 0.25
TTTCATTAATCTAATAGTACAGAAAATTGAGAAAAA [XGTACX_site8395]	8.72 ± 0.34
TTATACACCTTTCATTGTACATATAATTTATATTCT [XGTACX_site8685]	8.95 ± 0.33
TCTTAAAATATATAGGTGCAAAAAAAAAAAAAAAAA	8.31 ± 0.13
GTATATAAGTATATATGTACATATATTTTATATATA [XGTACX_site4745]	8.42 ± 0.23
ATACATATATACATATGTACATATATATATATATAT [XGTACX_site8206]	9.9 ± 0.39
TTCCCCCCCAGACACACACACACATACATACCACAT [CACACA_site2305]	10.5 ± 0.24
